The list is not random: actives were taken first. Their share in the collection is about 3.2%.
CRFBP-R2 agonist: agonists of CRF-BP/CRF-R2 complex, primary screen, cell-based, HEK293, calcium dye fluorescence, uHTS; calcium dye fluorescence (FLIPR); percent of saturating CRF peptide response; AID 588473, 2011; 0.46% of 350,000 active; activation, % at 13.2 µM;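 active = activation of at least 50%, plus an integration ratio under a set limit after plate pattern correction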;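 note: plate controls were neutral control wells without compound for no effect and CRF at EC100 for full effect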
FAS TE block: FAS thioesterase domain inhibitors, primary screen, biochemical, fluorescence intensity, uHTS; recombinant FAS-TE, OMFH fluorogenic substrate, fluorescence endpoint; Fatty acid synthase (Homo sapiens), P49327; AID 602261, 2012; 0.67% of 360,000 active; inhibition, % at 15 µM;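 active = compounds whose normalised, plate-corrected inhibition of enzyme fluorescence in the single-dose primary screen is 50% or more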;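 note: 0% = DMSO with enzyme and 100% = substrate without enzyme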
aDG glyco act: activators of alpha-DG glycosylation, primary screen, uHTS, Pro5-aDG cells, AlphaScreen | alpha-DG glycosylation AlphaScreen (IIH6); 0% Pro5, 100% B10-LARGE cell signal | activation, % at 10 µM | 0.22% of 360,000 active | AID 624168, 2012;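 active = activation of at least 8% versus controls, or a plate z-score of at least 8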;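 note: Pro5 are CHO cells carrying HIG-tagged alpha-DG that lacks glycosylation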
Cardio protect: cardioprotection against H2O2-induced cell death, primary screen, uHTS, H9c2 cells, ATPLite luminescence; H9c2 cardiomyocytes, H2O2 injury protection, 2 h; protection from H2O2 cell death, % at 20 µM; 0.63% of 360,000 active;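 active = compounds giving at least 50% protection of heart cells from peroxide-induced death in the single-dose screen, raw or plate-pattern-corrected value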;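 note: 0% = DMSO wells with peroxide and 100% = DMSO wells without peroxide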
CRFR2-BP antag: antagonists of CRF-BP/CRF-R2 complex, primary screen, cell-based, HEK293, calcium dye fluorescence, uHTS; AID 588475, 2011; 0.59% of 350,000 active; CRF-induced calcium fluorescence; inhibition, % at 11.8 µM;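 active = inhibition of the ligand-induced calcium signal above about 50% at the single tested concentration, limit read from the data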
PfG6PD inh: PfG6PD enzyme inhibitors, primary screen, biochemical, fluorescence intensity, uHTS; PfGluPho enzyme, NADPH resazurin-diaphorase fluorescence; inhibition, % at 20 µM; 0.78% of 350,000 active; AID 504690, 2011;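 active = inhibition reaching at least a set limit at 20 µM in the primary screen, cut at about 59% in these data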;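 note: 0% = DMSO wells with substrate and 100% = DMSO wells lacking glucose-6-phosphate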
* = called active by the depositor.

O=C1CCc2nc3ccccc3c(=O)n2N1 was read as CRFBP-R2 agonist -1, FAS TE block -8, aDG glyco act 1, Cardio protect 3, CRFR2-BP antag 80* and PfG6PD inh -4.
For COc1ccc(/C=C2\SC(=S)N(C(Cc3ccccc3)C(=O)O)C2=O)cc1 (stereo unspecified) the results were CRFBP-R2 agonist -1, FAS TE block 6, aDG glyco act 0, Cardio protect -4, CRFR2-BP antag 58* and PfG6PD inh -8.
Cc1ccc(S(=O)(=O)Nc2ccc3cc([N+](=O)[O-])ccc3c2[N+](=O)[O-])cc1 was read as CRFBP-R2 agonist 6, FAS TE block 19, aDG glyco act 0, Cardio protect -10, CRFR2-BP antag 81* and PfG6PD inh -35.
CCOc1ccccc1NC(=S)N1CCN(c2cccc(OC)c2)CC1 was read as CRFBP-R2 agonist -1, FAS TE block 11, aDG glyco act 0, Cardio protect 1, CRFR2-BP antag 12 and PfG6PD inh 4.
Screening CC(C)Oc1ccc(/C=N/NC(=O)C(CSCc2ccccc2)NC(=O)c2ccc([N+](=O)[O-])cc2)cc1 (stereo unspecified) returned CRFBP-R2 agonist 104*, FAS TE block 21, aDG glyco act 0, Cardio protect 2, CRFR2-BP antag -46 and PfG6PD inh 2.
O=C(COC(=O)Cc1n[nH]c(=O)c2ccccc12)Nc1c(Br)cc([N+](=O)[O-])cc1Br was read as CRFBP-R2 agonist 0, FAS TE block -3, aDG glyco act 0, Cardio protect 97*, CRFR2-BP antag 3 and PfG6PD inh 7.
Screening Fc1cccc(Nc2nc3ccccc3n3nnnc23)c1 returned CRFBP-R2 agonist 2, FAS TE block -2, aDG glyco act 0, Cardio protect 19, CRFR2-BP antag -45 and PfG6PD inh -14.
`COc1cccc(C(=O)OCC(=O)NCCC2=CCCCC2)c1` gave CRFBP-R2 agonist -6, FAS TE block 3, aDG glyco act 0, Cardio protect 0, CRFR2-BP antag 103* and PfG6PD inh -12.
COC(=O)C(OC(=O)c1ccccc1)C(C)Br (stereo unspecified) was read as CRFBP-R2 agonist -3, FAS TE block -6, aDG glyco act 1, Cardio protect 10, CRFR2-BP antag 63* and PfG6PD inh -7.
Screening COc1cc(/C=C2\SC(N)=NC2=O)cc(OC)c1 returned CRFBP-R2 agonist -3, FAS TE block -3, aDG glyco act 0, Cardio protect 2, CRFR2-BP antag 16 and PfG6PD inh 6.
O=C(CSc1nc2nn(-c3ccccc3)c(=O)c-2c2n1CCCCC2)c1ccc(O)c(O)c1 was read as CRFBP-R2 agonist -2, FAS TE block 20, aDG glyco act 0, Cardio protect 100*, CRFR2-BP antag 16 and PfG6PD inh 1.
Screening O=C(NNC(=O)c1cccc(S(=O)(=O)N2CCCCC2)c1)c1ccccc1 returned CRFBP-R2 agonist 0, FAS TE block -4, aDG glyco act 0, Cardio protect -3, CRFR2-BP antag 103* and PfG6PD inh -4.
For COc1ccc(Br)cc1/C=N/NC(=O)CNC(=O)/C=C/c1ccccc1 the results were CRFBP-R2 agonist 1, FAS TE block 13, aDG glyco act 0, Cardio protect 64*, CRFR2-BP antag -21 and PfG6PD inh 4.
Screening COc1ccc(C(=O)Nc2cc(=O)n(C)c(=O)n2C)cc1 returned CRFBP-R2 agonist 0, FAS TE block -8, aDG glyco act 1, Cardio protect 8, CRFR2-BP antag 104* and PfG6PD inh 8.
Screening Cc1cc(NC(=O)CN2CCOCC2)n(-c2nc3ccccc3s2)n1 returned CRFBP-R2 agonist -1, CRFR2-BP antag -10 and PfG6PD inh 1.
Screening CCc1ccc(NC(=O)CSc2nc3ccccc3c(=O)n2CCCN2CCC(C)CC2)cc1 returned CRFBP-R2 agonist -1, FAS TE block 7, aDG glyco act 6, Cardio protect -23, CRFR2-BP antag -10 and PfG6PD inh 5.

High-throughput results (PubChem)
